Measurements as given in the supplement of paper PMC11732987, “Enantioselective OTUD7B fragment discovery through chemoproteomics screening and high-throughput optimisation” (Communications Chemistry, 2025).

Assays:
Test in all cases: log2 ratio of Biotin-Ahx-Ub-VS probe labelling (fragment/DMSO); higher = less target engagement (more negative = stronger competition), active = hit call of the paper (q ≤ 0.05, log2 ratio ≤ -1)
Conditions in all cases: compound concentration: 200 uM; treatment time: 3 h
USP19 = target: T1, USP19 (UniProt O94966)
T1 sequence (whole entry): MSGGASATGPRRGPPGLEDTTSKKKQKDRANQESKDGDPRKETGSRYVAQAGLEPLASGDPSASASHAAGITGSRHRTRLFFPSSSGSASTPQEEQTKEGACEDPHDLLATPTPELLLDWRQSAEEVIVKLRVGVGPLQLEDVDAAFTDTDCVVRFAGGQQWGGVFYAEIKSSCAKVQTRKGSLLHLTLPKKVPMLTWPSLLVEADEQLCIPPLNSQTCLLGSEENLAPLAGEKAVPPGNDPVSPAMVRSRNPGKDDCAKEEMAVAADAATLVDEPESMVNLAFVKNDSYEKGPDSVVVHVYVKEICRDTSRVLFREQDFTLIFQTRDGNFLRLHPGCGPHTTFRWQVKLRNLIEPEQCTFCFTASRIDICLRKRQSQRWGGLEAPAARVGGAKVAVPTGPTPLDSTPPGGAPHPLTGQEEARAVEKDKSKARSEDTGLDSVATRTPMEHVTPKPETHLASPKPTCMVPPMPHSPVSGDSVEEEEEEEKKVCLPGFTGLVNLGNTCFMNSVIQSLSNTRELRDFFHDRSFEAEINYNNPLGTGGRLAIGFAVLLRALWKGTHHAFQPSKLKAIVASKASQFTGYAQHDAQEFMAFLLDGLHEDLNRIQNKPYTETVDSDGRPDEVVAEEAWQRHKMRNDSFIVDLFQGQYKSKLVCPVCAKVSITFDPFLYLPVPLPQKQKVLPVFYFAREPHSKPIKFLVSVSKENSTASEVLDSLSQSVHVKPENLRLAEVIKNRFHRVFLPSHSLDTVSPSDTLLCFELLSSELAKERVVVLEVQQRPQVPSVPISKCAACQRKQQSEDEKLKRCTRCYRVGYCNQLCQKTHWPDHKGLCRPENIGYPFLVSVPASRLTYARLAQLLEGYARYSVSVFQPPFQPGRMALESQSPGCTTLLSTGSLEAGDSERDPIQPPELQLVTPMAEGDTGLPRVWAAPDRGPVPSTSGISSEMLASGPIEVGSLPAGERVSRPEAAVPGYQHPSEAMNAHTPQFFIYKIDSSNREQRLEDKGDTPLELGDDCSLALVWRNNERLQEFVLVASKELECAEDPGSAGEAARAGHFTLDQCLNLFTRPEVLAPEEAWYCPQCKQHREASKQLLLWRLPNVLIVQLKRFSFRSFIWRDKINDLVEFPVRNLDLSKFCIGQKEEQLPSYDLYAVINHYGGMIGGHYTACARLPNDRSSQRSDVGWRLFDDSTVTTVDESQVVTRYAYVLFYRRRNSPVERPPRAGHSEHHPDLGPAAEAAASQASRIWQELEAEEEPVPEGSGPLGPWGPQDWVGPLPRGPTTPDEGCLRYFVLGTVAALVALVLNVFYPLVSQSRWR
In short: (§1)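 HEK293T lysate in Tris/CHAPS/IGEPAL buffer with protease inhibitors (495 µg per sample) was given fragment at 200 µM or vehicle for 3 h, in triplicate. It then received Biotin-Ahx-Ub-VS at 0.5 µM final for 1 h. Labelled DUBs were NeutrAvidin-enriched, digested with LysC and trypsin, and run by diaPASEF LC-MS/MS. Values are average log2 fragment/vehicle ratios by unpaired t-test on global-median-normalised Spectronaut quantities of proteins with ≥2 unique peptides.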

USP24 = USP24 (UniProt Q9UPU5)
USP24, sequence (Q9UPU5 whole entry): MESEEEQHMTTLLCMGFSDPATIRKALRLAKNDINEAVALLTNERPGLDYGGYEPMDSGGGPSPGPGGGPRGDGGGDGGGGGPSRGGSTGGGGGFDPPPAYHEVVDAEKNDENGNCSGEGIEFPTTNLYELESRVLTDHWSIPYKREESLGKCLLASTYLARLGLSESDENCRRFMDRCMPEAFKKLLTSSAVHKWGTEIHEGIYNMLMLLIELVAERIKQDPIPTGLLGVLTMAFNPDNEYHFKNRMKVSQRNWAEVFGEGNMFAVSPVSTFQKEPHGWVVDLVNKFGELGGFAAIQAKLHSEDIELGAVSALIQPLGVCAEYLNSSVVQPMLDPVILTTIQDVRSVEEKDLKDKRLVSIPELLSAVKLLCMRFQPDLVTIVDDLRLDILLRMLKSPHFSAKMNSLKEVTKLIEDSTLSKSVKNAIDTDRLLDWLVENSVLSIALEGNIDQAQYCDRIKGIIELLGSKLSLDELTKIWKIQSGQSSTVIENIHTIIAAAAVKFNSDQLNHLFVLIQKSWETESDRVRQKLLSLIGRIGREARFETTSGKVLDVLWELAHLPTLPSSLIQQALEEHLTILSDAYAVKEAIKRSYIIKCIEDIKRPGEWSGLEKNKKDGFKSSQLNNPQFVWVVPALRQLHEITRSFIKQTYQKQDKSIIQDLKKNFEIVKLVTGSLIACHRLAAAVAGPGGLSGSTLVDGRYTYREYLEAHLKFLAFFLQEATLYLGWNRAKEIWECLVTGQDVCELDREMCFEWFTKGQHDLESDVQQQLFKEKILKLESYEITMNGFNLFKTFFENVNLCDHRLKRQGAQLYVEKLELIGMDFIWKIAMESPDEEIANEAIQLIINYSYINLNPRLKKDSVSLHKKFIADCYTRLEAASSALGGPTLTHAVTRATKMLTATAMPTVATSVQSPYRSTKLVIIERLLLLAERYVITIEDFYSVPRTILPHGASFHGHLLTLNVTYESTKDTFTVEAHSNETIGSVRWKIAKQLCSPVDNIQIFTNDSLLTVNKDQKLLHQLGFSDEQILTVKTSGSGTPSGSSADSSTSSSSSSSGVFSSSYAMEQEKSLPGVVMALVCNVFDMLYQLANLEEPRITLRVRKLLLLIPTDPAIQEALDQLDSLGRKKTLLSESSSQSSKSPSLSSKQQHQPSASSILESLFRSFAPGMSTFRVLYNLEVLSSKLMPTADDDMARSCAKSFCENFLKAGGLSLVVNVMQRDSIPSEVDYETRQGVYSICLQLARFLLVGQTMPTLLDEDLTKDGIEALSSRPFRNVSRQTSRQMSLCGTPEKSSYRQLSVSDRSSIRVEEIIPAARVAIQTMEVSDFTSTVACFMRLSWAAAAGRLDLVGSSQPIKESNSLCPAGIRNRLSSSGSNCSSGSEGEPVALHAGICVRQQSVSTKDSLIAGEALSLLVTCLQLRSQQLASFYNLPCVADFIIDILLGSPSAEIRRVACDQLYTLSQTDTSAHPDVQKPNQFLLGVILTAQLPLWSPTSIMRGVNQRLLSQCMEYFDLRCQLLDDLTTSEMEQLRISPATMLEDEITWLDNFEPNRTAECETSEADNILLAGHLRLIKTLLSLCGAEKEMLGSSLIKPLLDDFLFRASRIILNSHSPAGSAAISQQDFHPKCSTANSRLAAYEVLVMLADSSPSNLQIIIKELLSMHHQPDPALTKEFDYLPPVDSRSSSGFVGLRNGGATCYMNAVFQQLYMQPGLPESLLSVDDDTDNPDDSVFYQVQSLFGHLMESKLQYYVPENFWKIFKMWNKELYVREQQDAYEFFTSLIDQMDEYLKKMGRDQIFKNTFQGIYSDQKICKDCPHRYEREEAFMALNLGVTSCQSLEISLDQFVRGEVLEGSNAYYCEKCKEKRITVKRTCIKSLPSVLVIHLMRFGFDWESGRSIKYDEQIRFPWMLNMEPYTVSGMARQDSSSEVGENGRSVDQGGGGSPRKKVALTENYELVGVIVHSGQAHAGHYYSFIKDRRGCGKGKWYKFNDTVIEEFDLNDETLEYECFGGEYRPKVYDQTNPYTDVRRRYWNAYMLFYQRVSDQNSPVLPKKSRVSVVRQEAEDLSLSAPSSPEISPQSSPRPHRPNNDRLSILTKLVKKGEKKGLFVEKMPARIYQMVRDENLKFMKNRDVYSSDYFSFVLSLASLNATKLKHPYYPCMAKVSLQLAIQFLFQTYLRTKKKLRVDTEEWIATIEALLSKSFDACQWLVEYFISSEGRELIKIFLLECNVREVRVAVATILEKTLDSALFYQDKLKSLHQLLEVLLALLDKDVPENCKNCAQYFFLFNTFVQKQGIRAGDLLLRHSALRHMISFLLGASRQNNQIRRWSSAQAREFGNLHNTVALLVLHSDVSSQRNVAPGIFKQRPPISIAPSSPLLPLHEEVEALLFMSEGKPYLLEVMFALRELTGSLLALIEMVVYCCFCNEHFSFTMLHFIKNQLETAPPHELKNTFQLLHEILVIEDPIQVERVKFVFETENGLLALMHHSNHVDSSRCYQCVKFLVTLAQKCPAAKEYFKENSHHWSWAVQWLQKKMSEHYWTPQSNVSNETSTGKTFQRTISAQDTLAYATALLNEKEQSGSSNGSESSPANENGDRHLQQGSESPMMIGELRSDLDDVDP
In short: as §1

USP25 = target: T2, USP25 (UniProt Q9UHP3)
T2 sequence (whole entry): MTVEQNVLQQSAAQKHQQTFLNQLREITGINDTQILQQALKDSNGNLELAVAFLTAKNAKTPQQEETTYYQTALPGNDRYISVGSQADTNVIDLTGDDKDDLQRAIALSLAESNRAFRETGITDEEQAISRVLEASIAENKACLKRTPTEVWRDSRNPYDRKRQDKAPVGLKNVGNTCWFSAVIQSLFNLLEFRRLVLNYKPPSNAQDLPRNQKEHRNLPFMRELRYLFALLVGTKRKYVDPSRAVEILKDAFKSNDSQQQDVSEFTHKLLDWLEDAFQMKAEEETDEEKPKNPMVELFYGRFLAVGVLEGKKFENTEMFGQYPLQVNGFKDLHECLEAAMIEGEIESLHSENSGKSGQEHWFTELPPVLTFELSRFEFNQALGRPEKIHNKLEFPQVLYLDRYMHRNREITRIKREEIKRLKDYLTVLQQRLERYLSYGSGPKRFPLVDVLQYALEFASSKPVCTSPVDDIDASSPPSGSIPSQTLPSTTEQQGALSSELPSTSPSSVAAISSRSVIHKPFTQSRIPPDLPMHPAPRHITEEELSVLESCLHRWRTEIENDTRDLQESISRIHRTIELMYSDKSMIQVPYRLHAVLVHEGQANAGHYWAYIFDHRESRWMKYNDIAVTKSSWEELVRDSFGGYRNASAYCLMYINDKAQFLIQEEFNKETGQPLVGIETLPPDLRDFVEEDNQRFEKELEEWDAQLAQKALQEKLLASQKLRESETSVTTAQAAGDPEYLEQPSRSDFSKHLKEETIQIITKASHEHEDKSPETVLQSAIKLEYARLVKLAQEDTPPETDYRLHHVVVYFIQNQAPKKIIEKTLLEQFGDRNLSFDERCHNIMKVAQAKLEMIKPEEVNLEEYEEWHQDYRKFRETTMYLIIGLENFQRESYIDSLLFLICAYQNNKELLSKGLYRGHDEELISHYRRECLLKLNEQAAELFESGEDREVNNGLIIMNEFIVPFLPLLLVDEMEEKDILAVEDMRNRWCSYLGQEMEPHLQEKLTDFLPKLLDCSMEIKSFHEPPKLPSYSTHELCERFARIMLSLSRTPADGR
In short: as §1

USP28 = target: T3, USP28 (UniProt Q96RU2)
T3 sequence (whole entry): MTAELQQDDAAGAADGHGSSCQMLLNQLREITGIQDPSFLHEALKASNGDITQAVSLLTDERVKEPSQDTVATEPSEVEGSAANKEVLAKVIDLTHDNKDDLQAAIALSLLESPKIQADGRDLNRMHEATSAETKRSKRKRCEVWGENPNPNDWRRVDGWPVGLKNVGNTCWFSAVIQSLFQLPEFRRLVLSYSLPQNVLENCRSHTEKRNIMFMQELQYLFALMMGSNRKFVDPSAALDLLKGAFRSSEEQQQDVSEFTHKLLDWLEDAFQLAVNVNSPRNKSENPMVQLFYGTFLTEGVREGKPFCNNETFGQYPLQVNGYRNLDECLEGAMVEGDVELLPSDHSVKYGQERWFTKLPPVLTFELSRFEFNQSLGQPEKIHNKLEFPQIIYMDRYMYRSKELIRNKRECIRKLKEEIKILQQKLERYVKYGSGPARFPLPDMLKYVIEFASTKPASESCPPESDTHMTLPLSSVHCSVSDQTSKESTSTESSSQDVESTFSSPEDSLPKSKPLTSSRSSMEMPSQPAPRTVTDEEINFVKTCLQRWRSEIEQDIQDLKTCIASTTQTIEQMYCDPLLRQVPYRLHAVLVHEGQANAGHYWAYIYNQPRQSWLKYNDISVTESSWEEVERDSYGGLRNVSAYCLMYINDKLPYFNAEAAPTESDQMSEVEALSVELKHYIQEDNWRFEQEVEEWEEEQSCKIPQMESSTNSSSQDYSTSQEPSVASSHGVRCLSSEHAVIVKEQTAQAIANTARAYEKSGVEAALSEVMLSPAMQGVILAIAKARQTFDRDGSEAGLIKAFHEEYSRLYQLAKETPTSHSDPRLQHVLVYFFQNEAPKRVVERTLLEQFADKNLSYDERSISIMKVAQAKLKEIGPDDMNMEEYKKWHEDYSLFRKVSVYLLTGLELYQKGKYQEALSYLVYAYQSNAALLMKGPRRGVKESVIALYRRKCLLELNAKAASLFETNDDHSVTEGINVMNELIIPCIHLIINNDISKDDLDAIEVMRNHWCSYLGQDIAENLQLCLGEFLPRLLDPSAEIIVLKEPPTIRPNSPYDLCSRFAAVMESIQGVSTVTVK
In short: as §1

Measured: log2 ratio of Biotin-Ahx-Ub-VS probe labelling

Cc1cccc(C(CNC(=O)CCl)N2CCOCC2)c1.Cl (centres undefined)
inactive: USP19 0.101 | USP24 0.135 | USP25 -0.355 | USP28 -0.0645
